# Experimental data: PubChem BioAssay
# Several values for one entry are separate records, joined by “and”; a condition that tells them apart may be missing. Identical values can stand only once. Records with an inconclusive call do not appear. The source holds several records for some structures; these can differ, active in one and inactive in another. Activity calls are given as the source filed them. Unless noted, no stated cut-off is given here; in the data, active means inhibition above about 80%; inactive means the rest.
# Legend:
# [1] = viability loss in pontine glioma line – cell-based, SU-DIPG-XVII, MIPE5.0, CellTiter-Glo, qHTS, dose response (AID 1347060; cut-off not given, nearly all actives have AC50 up to about 26 µM;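 on AC50: cells exposed to compound for 48 hours before viability readout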); conditions: CellTiter-Glo ATP luminescence
# [2] = viability loss in pontine glioma line – cell-based, JHH-DIPG-1, MIPE4.0, CellTiter-Glo, qHTS, dose response (AID 1347062; cut-off not given, nearly all actives have AC50 up to about 27 µM;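 on AC50: cells exposed to compound for two days before readout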); conditions: JHH-DIPG-1 viability, CellTiter-Glo ATP luminescence
# [3] = viability loss in pontine glioma line – cell-based, SU-DIPG-IV, MIPE4.0, CellTiter-Glo, qHTS, dose response (AID 1347063; cut-off not given, nearly all actives have AC50 up to about 30 µM;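 further: compound exposure lasted 48 hours before the viability readout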); conditions: CellTiter-Glo ATP luminescence
# [4] = viability loss in pontine glioma line – cell-based, SU-DIPG-XIII, MIPE5.0, CellTiter-Glo, qHTS, dose response (AID 1347064; cut-off not given, nearly all actives have AC50 up to about 23 µM;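 on AC50: cells exposed to compound for 48 hours before the viability read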); conditions: CellTiter-Glo ATP luminescence
# [5] = viability loss in pontine glioma line – cell-based, SU-DIPG-XXV, MIPE5.0, CellTiter-Glo, qHTS, dose response (AID 1347065; cut-off not given, nearly all actives have AC50 up to about 26 µM;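 further: cells exposed to compound for 48 hours before ATP readout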); conditions: CellTiter-Glo ATP luminescence
# [6] = growth inhibition of DIPG cells – cell-based, MIPE4.0 library, CellTiter-Glo luminescence, qHTS (AID 1347066; cut-off not given, nearly all actives have AC50 up to about 30 µM;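 further: cells exposed to compound for 48 hours before readout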); conditions: SU-DIPG-VI viability, CellTiter-Glo ATP luminescence
# [7] = JHH-DIPG-1 glioma cell viability, MIPE5.0 library, CellTiter-Glo luminescence, qHTS (AID 1347067; cut-off not given, nearly all actives have AC50 up to about 26 µM;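 further: cells exposed to compound for 48 hours before readout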); conditions: JHH-DIPG-1 glioma viability, CellTiter-Glo ATP luminescence
# [8] = growth inhibition of DIPG cells – cell-based, MIPE5.0 library, qHTS (AID 1347068; cut-off not given, nearly all actives have IC50 up to about 30 µM); conditions: SU-DIPG-XXV viability
# [9] = viability loss with induced miR-34 in A549 – imaging, A549 dox-inducible miR-34, nuclei and caspase counts, primary screen (AID 1347080;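 active means compounds whose cell count with miR-34 switched on is under 0.7 times the count with it off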); conditions: A549 miR-34 inducible, Hoechst nuclei count, 48 h
# [10] = compounds altering HSF1 focus formation in cells – imaging, Selleck Cancer Library (AID 1347162; in the data active means plate-normalised HSF1 focus index below about 0.46); conditions: human cells, HSF1 nuclear foci imaging, at 10 µM; SSMD: measured here: HSF1 foci SSMD mean; cell count: measured here: cell number; plate-normalised HSF1 focus index: stronger effect = lower value
# [11] = growth inhibition, single agent or in combination, cell-based, chromothripsis tumors, cisplatin or BGB combos (AID 1671449); conditions: LFS_MB_P medulloblastoma cells;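 further: cells exposed for 96 hours; 0% = vehicle DMSO and 100% = killing by high DMSO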
# [12] = growth inhibition, single agent and combos, cell-based, chromothripsis tumors, cisplatin or BGB combos (AID 1671450); conditions: HDN33 neuroblastoma cells, stronger effect = higher value;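 further: cells exposed to compound for four days; 0% = vehicle DMSO and 100% = cell killing by high DMSO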
# [13] = growth inhibition, single agents and combos, ICB984, cell-based, cisplatin or BGB combos, synergistic combos for chromothripsis tumors (AID 1671451; call rule not given here;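 further: cells exposed for 96 hours before readout; 0% = vehicle DMSO and 100% = killing by high DMSO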); conditions: ICB984 medulloblastoma cells, drug combinations, stronger effect = higher value
# [14] = growth inhibition, single agents and combos, HTB85, cell-based, BGB or cisplatin IC20 combos, synergistic combos for chromothripsis tumors (AID 1671453); conditions: HTB85 osteosarcoma cells, drug combinations, stronger effect = higher value;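 further: cells exposed for 96 hours before readout; 0% = vehicle DMSO and 100% = high DMSO killing control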
# [15] = growth inhibition, MDA-MB-436, cell-based, BGB or cisplatin combos, synergistic combos for chromothripsis tumors (AID 1671458; call rule not given here;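 further: cells exposed for 96 hours; 0% = vehicle DMSO and 100% = killing by high DMSO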); conditions: MDA-MB-436 breast carcinoma growth inhibition, drug combinations, stronger effect = higher value
# [16] = BT084 cell growth, single and combined drugs, ICGC_MB145, cisplatin and BGB IC40 combos (AID 1671461); conditions: BT084 medulloblastoma cells, drug combinations, stronger effect = higher value;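 further: cells exposed to drugs for 96 hours; 0% = vehicle DMSO and 100% = high DMSO full killing control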
# [17] = RCMB18 cell growth, single agent and combined, cisplatin and BGB IC40 combos (AID 1671462); conditions: RCMB18 medulloblastoma cells, stronger effect = higher value;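 further: cells exposed to compound for four days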
# [18] = CRL1545 cell growth, single agent and combined, cisplatin and BGB IC20 combos (AID 1671464); conditions: CRL1545 osteosarcoma cells, stronger effect = higher value;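 further: cells exposed to compound for 96 hours before readout; 0% = vehicle DMSO and 100% = high DMSO killing control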
# [19] = measured here: with BGB IC20 combination, at 0.5 µM
# [20] = measured here: with cisplatin IC20 combination, at 0.5 µM
smiles,measurement,setting,value
CCCCC(C)(C)[C@H](O)/C=C/[C@H]1[C@H](O)CC(=O)[C@@H]1C/C=C\CCCC(=O)O,AC50,[1],13200 nM (active)
same,outcome,[2],inactive
same,outcome,[3],inactive
same,AC50,[4],14800 nM (active)
same,AC50,[5],14800 nM (active)
same,AC50,[6],18700 nM (active)
same,AC50,[7],14800 nM (active)
same,outcome,[8],inactive
same,fold change,"[9]; stronger effect = lower value, cell number ratio, induced over uninduced",1.01 (inactive) and 0.939 (inactive)
same,fold change,[9]; measured here: relative caspase fold change +Dox/-Dox,1.62 and 1.28
same,cell count,"[9]; measured here: total cells with miR-34 induction, stronger effect = lower value",6230 and 5490
same,cell count,[9]; measured here: total cells without miR-34 induction,6170 and 5850
Cc1c(CCOc2ccc(C(=O)O)cc2)c2cc(Cl)ccc2n1C(c1ccccc1)c1ccccc1,outcome,[1],inactive
same,outcome,[2],inactive
same,outcome,[3],inactive
same,outcome,[4],inactive
same,outcome,[5],inactive
same,outcome,[6],inactive
same,outcome,[7],inactive
same,outcome,[8],inactive
same,SSMD,[10],2.36
same,cell count,[10],6680
same,plate-normalised HSF1 focus index,[10],1.14 (inactive)
Cc1[nH]c2ccccc2c1CCNCc1ccc(/C=C/C(=O)NO)cc1,AC50,[1],1180 nM (active)
same,AC50,[2],132 nM (active)
same,AC50,[3],332 nM (active)
same,AC50,[4],166 nM (active)
same,AC50,[5],148 nM (active)
same,AC50,[7],166 nM (active)
same,SSMD,[10],-3.12
same,cell count,[10],7220
same,plate-normalised HSF1 focus index,[10],0.803 (inactive)
same,inhibition,"[11]; at 0.5 µM, stronger effect = higher value",42% (inactive) and 87.2% (active)
same,inhibition,"[11]; measured here: combination with BGB IC20, at 0.005 µM",-5.26% and -19.1%
same,inhibition,"[11]; measured here: combination with BGB IC40, at 0.005 µM",-17.3% and -29%
same,inhibition,"[11]; measured here: combination with BGB IC40, at 0.05 µM",-6.97% and -48.6%
same,inhibition,"[11]; measured here: combination with cisplatin, at 0.5 µM, stronger effect = higher value",84.3% and 119%
same,inhibition,"[11]; measured here: combination with cisplatin, at 5 µM, stronger effect = higher value",120% and 116%
same,inhibition,"[12]; BGB combo, at 5 µM",99.9% and 99.7%
same,inhibition,[12]; at 0.5 µM,99.7% (active) and 60.8% (inactive)
same,inhibition,"[12]; cisplatin combo, at 5 µM",99.9% and 100%
same,inhibition,[12]; [19],99.5% and 57.1%
same,inhibition,[12]; [20],99.8% and 58.2%
same,inhibition,"[12]; single agent, at 5 µM",99.9%
same,inhibition,"[13]; BGB IC20 combo, at 0.005 µM",86.9% and 15.5%
same,inhibition,"[13]; BGB IC40 combo, at 0.005 µM",98.3% and 28.4%
same,inhibition,"[13]; BGB IC40 combo, at 0.05 µM",99.9% and 97.7%
same,inhibition,[13]; at 0.5 µM,-9.68% (inactive) and -7.76% (inactive)
same,inhibition,"[13]; cisplatin combo, at 0.05 µM",99.9% and 97.7%
same,inhibition,"[13]; cisplatin combo, at 0.5 µM",-13.7% and 4.07%
same,inhibition,"[13]; cisplatin combo, at 5 µM",25.1% and -22.1%
same,inhibition,"[13]; measured here: 5 uM single agent, at 5 µM",26.1% and 8.36%
same,inhibition,[14]; at 0.5 µM,99.9% (active) and 73.4% (inactive)
same,inhibition,"[14]; measured here: with BGB IC20, at 0.5 µM",100% and 62.5%
same,inhibition,"[14]; measured here: with BGB IC20, at 5 µM",99.9% and 99.8%
same,inhibition,"[14]; measured here: with cisplatin IC20, at 0.5 µM",100% and 90.3%
same,inhibition,"[14]; measured here: with cisplatin IC20, at 5 µM",100%
same,inhibition,"[14]; single agent, at 5 µM",99.9% and 100%
same,inhibition,[15]; at 0.5 µM,68.6% (inactive) and 35.2% (inactive)
same,inhibition,"[15]; measured here: BGB combination, at 0.5 µM",60.4% and 26.7%
same,inhibition,"[15]; measured here: BGB combination, at 5 µM",70.3% and 56.2%
same,inhibition,"[15]; measured here: cisplatin combination, at 0.5 µM",66.3% and 33.8%
same,inhibition,"[15]; measured here: cisplatin combination, at 5 µM",80.8% and 74.3%
same,inhibition,[16]; at 0.5 µM,90.4% (active) and 65.9% (inactive)
same,inhibition,"[16]; cisplatin combination, at 0.5 µM",101% and 78.2%
same,inhibition,"[16]; cisplatin combination, at 5 µM",102% and 105%
same,inhibition,"[16]; measured here: BGB IC40 combination 0.05 uM, at 0.05 µM",52.7% and 3.36%
same,inhibition,"[16]; single agent, at 5 µM",109% and 106%
same,inhibition,[17]; at 0.5 µM,91% (active) and 38.1% (inactive)
same,inhibition,"[17]; cisplatin combo, at 5 µM",99% and 97.8%
same,inhibition,"[17]; measured here: BGB IC40 combination, at 0.05 µM",28.7% and -11.4%
same,inhibition,"[17]; measured here: combination with cisplatin, at 0.5 µM",95.9% and 50.4%
same,inhibition,"[17]; single agent, at 5 µM",97.1% and 93.2%
same,inhibition,[18]; at 0.5 µM,96.5% (active) and 85.3% (active)
same,inhibition,[18]; [19],95.5% and 73.9%
same,inhibition,[18]; [20],96.9% and 90.9%
same,inhibition,"[18]; single agent, at 0.05 µM",93.3% and 52.8%
same,inhibition,"[18]; single agent, at 5 µM",98.9% and 97.5%
